Among the data in PubChem BioAssay (EPA / NIEHS) are outcome and AC50 values, retold here.

The target of test [1] is Retinoic acid receptor alpha (Homo sapiens) (UniProt P10276). Kind of test: ATG_DR5_RAR_CIS: Attagene CIS-FACTORIAL HepG2 Assay for human Retinoic Acid Receptor Alpha (RARE), DR5 submotif (AID 2282934; active = hit-call score of the fitted dose curve at least 0.9, where 1 is the maximum; inactive = score below 0.9). To be noted: HepG2 Attagene cis-factorial RARE DR5 reporter, mRNA; actives raise or lower the signal. A digest of the protocol:
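HepG2 cells transiently transfected with multiplexed reporter units; DR5 cis-element drives reporter through endogenous transcription factors. After 24 h dosing, reporter mRNA quantified by RT-PCR, fluorescent labeling, HpaI digestion and capillary electrophoresis; bidirectional fitting versus DMSO.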

Test [2] can be described thus: ATG_M_19_CIS: Attagene CIS-FACTORIAL HepG2 Assay for M19 Transcription Factor (Internal Marker) (AID 2282939; active = hit-call score of the fitted dose curve at least 0.9, where 1 is the maximum; inactive = score below 0.9). To be noted: HepG2 Attagene CIS-FACTORIAL M19 internal marker reporter; actives raise or lower the signal. A digest of the protocol: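 Signals come from fluorescence of labelled reporter-specific PCR fragments resolved by capillary electrophoresis, following 24 h treatment of HepG2 cells transfected with cis-promoter reporter units; activity was fitted in both directions relative to DMSO.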

Test [3] in a line: ATG_GRE_CIS: Attagene CIS-FACTORIAL HepG2 Assay for human Glucocorticoid Response Elements (GRE) (AID 2282947; active = hit-call score of the fitted dose curve at least 0.9, where 1 is the maximum; inactive = score below 0.9). The settings on record: HepG2 GRE cis-reporter, Attagene multiplex mRNA; actives raise or lower the signal. A digest of the protocol:
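Fluorescence intensity of reporter-specific cDNA fragments, separated by capillary electrophoresis, provides the signal. Constructs carry cis-regulating promoters in transiently transfected HepG2 liver cells; 24 h incubation; fitting is bidirectional against DMSO.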

Test [4] in a line: ATG_MRE_CIS: Attagene CIS-FACTORIAL HepG2 Assay for human Metal Responsive Element (MRE) (AID 2282954; active = hit-call score of the fitted dose curve at least 0.9, where 1 is the maximum; inactive = score below 0.9). The settings on record: HepG2 MRE cis-reporter transcription, Attagene multiplex; actives raise or lower the signal. The method in brief: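 Measured here is mRNA induction from an MRE cis-element reporter in HepG2 after 24 h, quantified by fluorescence of labelled RT-PCR products on capillary electrophoresis; gain- and loss-of-signal fits use DMSO as baseline.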

Test [5] in a line: ATG_PBREM_CIS: Attagene CIS-FACTORIAL HepG2 Assay for human Phenobarbital-responsive Enhancer Module (PBREM) (AID 2282955; active = hit-call score of the fitted dose curve at least 0.9, where 1 is the maximum; inactive = score below 0.9). To be noted: HepG2 PBREM cis-reporter, Attagene multiplexed transcription; actives raise or lower the signal. A digest of the protocol: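 Endogenous transcription factor activity was read from reporter transcripts in transiently transfected human HepG2 liver cells after 24 h dosing. RT-PCR products were fluorescently labelled, HpaI-cut and sized by capillary electrophoresis; activity fitted bidirectionally against DMSO baseline.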

Test [6] deals with X-box-binding protein 1 (Homo sapiens) (UniProt P17861). Put plainly: ATG_Xbp1_CIS: Attagene CIS-FACTORIAL HepG2 Assay for human X-box Binding Protein 1 (XBP1) (AID 2282972; active = hit-call score of the fitted dose curve at least 0.9, where 1 is the maximum; inactive = score below 0.9). The settings on record: HepG2 XBP1 cis-element reporter, Attagene multiplex; actives raise or lower the signal. The method in brief: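 Read-out: fluorescent reporter mRNA fragments resolved by capillary electrophoresis after RT-PCR. Human HepG2 liver cells carried transfected cis-promoter reporter units and were exposed to chemicals for 24 hours. Gain or loss of signal fitted relative to DMSO baseline.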
X-box-binding protein 1 (Homo sapiens), sequence (P17861 whole entry, looked up, the tested form may be a part): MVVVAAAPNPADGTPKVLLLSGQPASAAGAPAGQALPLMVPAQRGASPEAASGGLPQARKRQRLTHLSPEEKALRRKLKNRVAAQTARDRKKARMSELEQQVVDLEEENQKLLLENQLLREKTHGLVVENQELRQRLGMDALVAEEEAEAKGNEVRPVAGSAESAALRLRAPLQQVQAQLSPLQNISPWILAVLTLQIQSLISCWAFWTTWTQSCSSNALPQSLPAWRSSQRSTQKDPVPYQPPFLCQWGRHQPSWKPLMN

Test [7] concerns the target Hepatocyte nuclear factor 4-alpha (Homo sapiens) (UniProt P41235). Put plainly: ATG_HNF4a_TRANS: Attagene TRANS-FACTORIAL HepG2 Assay for human Hepatocyte Nuclear Factor 4 alpha (HNF4a) (AID 2282982). The settings on record: HepG2 HNF4a transactivation reporter, mRNA readout. A digest of the protocol: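 Endpoint reflects transcriptional activation of a GAL4-UAS reporter by an HNF4a-GAL4 chimera in transfected HepG2 cells, 24 h post-dosing. Fluorescence from RT-PCR products separated by capillary electrophoresis; DMSO baseline.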

Test [8] can be described thus: ATG_M_06_TRANS: Attagene TRANS-FACTORIAL HepG2 Assay for M06 Transcription Factor (Internal Marker) (AID 2282983). To be noted: HepG2 Attagene TRANS M06 internal marker reporter. A digest of the protocol: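 Human liver HepG2 cells bearing transiently transfected chimeric NR-GAL4 reporter units were treated with chemicals for 24 h. Total RNA was reverse-transcribed, reporter sequences amplified and labelled, then quantified by capillary electrophoresis. Activity was fitted upward relative to DMSO.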

Test [9] can be described thus: ATG_M_32_TRANS: Attagene TRANS-FACTORIAL HepG2 Assay for M32 Transcription Factor (Internal Marker) (AID 2282984).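 Also: transcript level of a background control reporter unit measured by RT-PCR and capillary electrophoresis.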 The settings on record: HepG2 Attagene TRANS M32 internal marker reporter. The method in brief: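 Internal-marker readout from a multiplexed transcription reporter panel. HepG2 cells were transfected with GAL4-UAS reporter units, treated 24 hours, and reporter transcript levels determined by fluorescence after RT-PCR and capillary separation.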

Test [10] is described as follows: ATG_NF_kB_CIS: Attagene CIS-FACTORIAL HepG2 Assay for human Nuclear Factor Kappa B (NF-kB) (AID 2282991; active = hit-call score of the fitted dose curve at least 0.9, where 1 is the maximum; inactive = score below 0.9). The settings on record: HepG2 Attagene cis-factorial NF-kB reporter mRNA; actives raise or lower the signal. The method in brief:
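Readout is reporter transcript level, gain or loss versus DMSO, measured 24 h post-dose via RT-PCR, fluorescent labelling and capillary electrophoresis. Human HepG2 liver cells carried transiently transfected CIS reporter constructs reflecting endogenous factors.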

Test [11] addresses Retinoic acid receptor RXR-alpha (Homo sapiens) (UniProt P19793). Kind of test: ATG_RXRa_TRANS: Attagene TRANS-FACTORIAL HepG2 Assay for human Retinoid X Receptor alpha (RXRa) (AID 2283012). The method in brief:
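Measures exogenous chimeric NR-GAL4 activity in transfected HepG2 liver cells after 24 h of dosing. Induced reporter mRNA was detected by RT-PCR with capillary electrophoresis, and gain of signal was analysed against DMSO.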

The target in test [12] is human Retinoid X Receptor beta (RXRb), RXRB (gene 6257) (UniProt P28702). Kind of test: ATG_RXRb_TRANS: Attagene TRANS-FACTORIAL HepG2 Assay for human Retinoid X Receptor beta (RXRb) (AID 2283013). The method in brief: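 Chimeric receptor-Gal4 activity was assessed in transiently transfected human HepG2 cells after 24 h exposure. Transcripts from GAL4-UAS reporters were quantified by fluorescent RT-PCR and capillary electrophoresis, with DMSO as negative control and baseline.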
human Retinoid X Receptor beta (RXRb), RXRB (gene 6257), sequence (P28702 whole entry, looked up, the tested form may be a part): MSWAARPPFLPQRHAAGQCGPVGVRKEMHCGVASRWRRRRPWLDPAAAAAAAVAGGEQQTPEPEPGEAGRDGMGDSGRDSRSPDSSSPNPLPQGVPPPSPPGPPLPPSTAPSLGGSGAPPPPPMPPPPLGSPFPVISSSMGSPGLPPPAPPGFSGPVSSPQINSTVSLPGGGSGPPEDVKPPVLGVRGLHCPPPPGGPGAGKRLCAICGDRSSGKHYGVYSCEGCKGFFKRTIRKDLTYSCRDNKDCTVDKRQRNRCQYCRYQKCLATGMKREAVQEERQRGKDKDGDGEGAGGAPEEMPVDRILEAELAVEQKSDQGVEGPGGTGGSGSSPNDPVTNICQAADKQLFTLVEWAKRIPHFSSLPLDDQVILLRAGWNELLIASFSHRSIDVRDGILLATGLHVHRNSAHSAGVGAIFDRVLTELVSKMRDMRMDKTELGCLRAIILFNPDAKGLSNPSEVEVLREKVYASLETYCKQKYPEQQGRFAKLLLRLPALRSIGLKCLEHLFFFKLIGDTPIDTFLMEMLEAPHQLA

A short description of test [13]: TOX21_p53_BLA_p2_viability: Viability Assessment in the Tox21 HCT-116 p53 Agonism Beta-lactamase Assay, Phase 2 (AID 2283591).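 Also: compound exposure lasted 16 h at 37 °C; actives lower the ATP signal meaning cytotoxicity.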 The method in brief:
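HCT116 p53-bla cells, 4000/well, dosed after 5 h plating (217-fold dilution of DMSO stocks) and incubated 16 h at 37C. Viability taken as cellular ATP by CellTiter-Glo luminescence after 30 min RT; signal loss marks cytotoxicity.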

In test [14] the target is Cellular tumor antigen p53 (Homo sapiens) (UniProt P04637). Kind of test: TOX21_p53_BLA_p3_ratio: Tox21 HCT-116 p53 Agonism Beta-lactamase Assay, Ratio, Phase 3 (AID 2283596). The method in brief:
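Cells were seeded at 4000/well, rested 5 h at 37C, then dosed with DMSO compound solutions (217-fold dilution) for 16 h. CCF4-AM substrate was loaded for 2 h at room temperature, and the 460/530 nm emission ratio was fitted for gain of signal versus DMSO.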

For test [15] the target is unchanged. Kind of test: TOX21_p53_BLA_p5_ratio: Tox21 HCT-116 p53 Agonism Beta-lactamase Assay, Ratio, Phase 5 (AID 2283599). A digest of the protocol:
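HCT-116 p53-bla cells (4000/well) plated 5 h, dosed with compound (217-fold DMSO dilution) for 16 h at 37 C; CCF4-AM substrate 2 h at room temperature. Activity is the 460/530 nm emission ratio (405 nm excitation), fitted in gain-of-signal direction versus DMSO.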

The nature of test [16]: TOX21_p53_BLA_p5_viability: Viability Assessment in the Tox21 HCT-116 p53 Agonism Beta-lactamase Assay, Phase 5 (AID 2283600). A digest of the protocol:
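Viability is taken from cellular ATP content, measured by luciferase luminescence in the same wells after the beta-lactamase ratio read. Cells are seeded at 4000 per well and exposed to DMSO-dissolved compounds, diluted 217-fold, for 16 h.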

The target in test [17] is Cellular tumor antigen p53 (Homo sapiens) (UniProt P04637). Kind of test: TOX21_p53_BLA_p4_ratio: Tox21 HCT-116 p53 Agonism Beta-lactamase Assay, Ratio, Phase 4 (AID 2283601). A digest of the protocol: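 HCT-116 p53 beta-lactamase reporter cells (4000/well) preincubated 5 h, then compound (217-fold dilution of DMSO stock) for 16 h at 37C. CCF4-AM substrate added 2 h at room temperature; 460/530 nm emission ratio fitted upward versus DMSO.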
Cellular tumor antigen p53 (Homo sapiens), sequence (P04637 whole entry, looked up): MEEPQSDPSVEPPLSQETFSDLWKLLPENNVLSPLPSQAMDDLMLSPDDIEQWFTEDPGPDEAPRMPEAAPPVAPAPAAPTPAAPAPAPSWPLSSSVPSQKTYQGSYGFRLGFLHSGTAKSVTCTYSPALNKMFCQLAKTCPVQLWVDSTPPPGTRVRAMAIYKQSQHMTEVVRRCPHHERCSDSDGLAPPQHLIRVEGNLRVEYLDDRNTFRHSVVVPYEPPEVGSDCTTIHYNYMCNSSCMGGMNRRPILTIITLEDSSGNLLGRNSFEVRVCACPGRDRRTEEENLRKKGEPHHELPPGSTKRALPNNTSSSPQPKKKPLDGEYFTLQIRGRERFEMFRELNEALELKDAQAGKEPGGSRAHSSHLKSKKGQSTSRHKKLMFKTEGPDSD

Test [18] has as its target Hepatocyte nuclear factor 6 (Homo sapiens) (UniProt Q9UBC0). Put plainly: ATG_HNF6_CIS: Attagene CIS-FACTORIAL HepG2 Assay for human Hepatocyte Nuclear Factor 6 (HNF6) (AID 2282952; active = hit-call score of the fitted dose curve at least 0.9, where 1 is the maximum; inactive = score below 0.9). To be noted: HepG2 Attagene cis-factorial HNF6 reporter transcription; actives raise or lower the signal. A digest of the protocol: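 Endogenous transcription factor activity in human HepG2 liver cells was captured through cis-regulated reporter constructs. After 24 h treatment, reporter mRNA was measured by RT-PCR with capillary electrophoresis, and activity was fitted in both directions relative to DMSO.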

Test [19] is described as follows: ATG_TGFb_CIS: Attagene CIS-FACTORIAL HepG2 Assay for human Transforming Growth Factor (TGF) (AID 2282967; active = hit-call score of the fitted dose curve at least 0.9, where 1 is the maximum; inactive = score below 0.9). The settings on record: HepG2 Attagene CIS TGFb reporter, mRNA transcription; actives raise or lower the signal. A digest of the protocol:
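Bidirectional fitting relative to DMSO gave the endpoint. Underlying data: reporter mRNA from HepG2 cells carrying transiently transfected cis-regulated reporter constructs, harvested 24 h after dosing and analyzed by RT-PCR and capillary electrophoresis.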

Test [20] deals with Cellular tumor antigen p53 (Homo sapiens) (UniProt P04637). Put plainly: TOX21_p53_BLA_p2_ratio: Tox21 HCT-116 p53 Agonism Beta-lactamase Assay, Ratio, Phase 2 (AID 2283592). A digest of the protocol:
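Cleaved-to-uncleaved substrate ratio (460 vs 530 nm) measured in HCT116 cells with an inducible beta-lactamase reporter linked to p53 activity. Compounds incubated 16 h at 37C before 2 h room-temperature CCF4-AM loading.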

Each structure is given as a SMILES string. Inconclusive results are not listed. The source made the active and inactive calls. The calls were made as follows, unless noted: active = hit-call score of the fitted dose curve at least 0.9, where 1 is the maximum; inconclusive = response in the unintended direction; inactive = score below 0.9.

Retinoic acid receptor RXR-alpha (Homo sapiens), sequence (P19793 whole entry, looked up, the tested form may be a part): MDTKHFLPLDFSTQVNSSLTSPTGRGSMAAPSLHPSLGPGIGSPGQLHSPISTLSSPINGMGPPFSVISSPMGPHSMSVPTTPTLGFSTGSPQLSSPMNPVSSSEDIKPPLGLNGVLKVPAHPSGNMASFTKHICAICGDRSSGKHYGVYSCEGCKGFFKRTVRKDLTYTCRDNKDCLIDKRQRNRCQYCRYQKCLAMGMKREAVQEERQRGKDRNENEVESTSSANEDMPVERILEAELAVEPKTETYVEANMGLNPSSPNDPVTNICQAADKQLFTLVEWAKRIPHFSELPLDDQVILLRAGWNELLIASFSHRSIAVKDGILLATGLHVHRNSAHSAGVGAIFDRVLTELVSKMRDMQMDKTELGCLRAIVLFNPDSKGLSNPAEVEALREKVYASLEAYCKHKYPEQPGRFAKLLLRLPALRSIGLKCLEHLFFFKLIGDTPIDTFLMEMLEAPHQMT
Retinoic acid receptor alpha (Homo sapiens), sequence (P10276 whole entry, looked up): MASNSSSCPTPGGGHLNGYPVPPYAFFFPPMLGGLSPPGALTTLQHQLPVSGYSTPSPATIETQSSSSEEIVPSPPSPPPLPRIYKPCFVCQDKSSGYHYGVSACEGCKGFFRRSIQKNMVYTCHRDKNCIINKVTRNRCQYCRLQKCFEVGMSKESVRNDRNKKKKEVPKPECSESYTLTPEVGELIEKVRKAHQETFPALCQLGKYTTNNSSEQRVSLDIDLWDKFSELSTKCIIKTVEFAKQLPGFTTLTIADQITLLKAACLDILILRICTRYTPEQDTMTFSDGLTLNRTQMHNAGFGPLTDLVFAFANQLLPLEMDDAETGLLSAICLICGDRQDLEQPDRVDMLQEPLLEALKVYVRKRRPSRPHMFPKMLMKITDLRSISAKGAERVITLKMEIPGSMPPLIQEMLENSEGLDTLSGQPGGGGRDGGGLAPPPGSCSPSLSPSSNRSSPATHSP
Hepatocyte nuclear factor 4-alpha (Homo sapiens), sequence (P41235 whole entry, looked up, the tested form may be a part): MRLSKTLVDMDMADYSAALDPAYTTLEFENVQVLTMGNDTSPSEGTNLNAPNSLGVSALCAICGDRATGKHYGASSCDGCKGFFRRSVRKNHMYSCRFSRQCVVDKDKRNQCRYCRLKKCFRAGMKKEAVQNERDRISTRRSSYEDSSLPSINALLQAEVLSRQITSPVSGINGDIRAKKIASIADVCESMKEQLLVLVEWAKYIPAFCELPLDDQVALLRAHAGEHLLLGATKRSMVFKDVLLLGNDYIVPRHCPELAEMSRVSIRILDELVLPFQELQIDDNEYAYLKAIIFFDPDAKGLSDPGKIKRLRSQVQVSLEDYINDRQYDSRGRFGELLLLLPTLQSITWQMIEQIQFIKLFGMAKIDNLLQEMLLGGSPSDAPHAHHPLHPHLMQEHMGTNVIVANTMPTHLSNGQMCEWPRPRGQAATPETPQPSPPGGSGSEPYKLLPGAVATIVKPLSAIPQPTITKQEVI
Hepatocyte nuclear factor 6 (Homo sapiens), sequence (Q9UBC0 whole entry, looked up): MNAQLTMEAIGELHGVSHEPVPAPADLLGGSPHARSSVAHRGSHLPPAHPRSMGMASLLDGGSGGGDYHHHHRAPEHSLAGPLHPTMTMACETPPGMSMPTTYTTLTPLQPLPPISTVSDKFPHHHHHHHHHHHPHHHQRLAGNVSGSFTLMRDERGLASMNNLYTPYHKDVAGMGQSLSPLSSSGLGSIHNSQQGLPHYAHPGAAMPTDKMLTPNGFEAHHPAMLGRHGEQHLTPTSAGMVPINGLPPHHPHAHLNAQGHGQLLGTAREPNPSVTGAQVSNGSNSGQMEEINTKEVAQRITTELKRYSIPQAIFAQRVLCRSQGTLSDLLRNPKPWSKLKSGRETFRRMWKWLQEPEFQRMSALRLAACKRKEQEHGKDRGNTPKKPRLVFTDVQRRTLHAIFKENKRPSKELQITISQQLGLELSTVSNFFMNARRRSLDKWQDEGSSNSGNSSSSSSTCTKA

On to `O=C(O)c1ccccc1C(=O)O`, for which the compound was classed as inactive in [1], in test [2], in [3], in [4], in [5] and in [6]. Also, the call in [7], in [8], in test [9], in test [10], in test [11] and in test [12] was inactive. In addition, the call in test [13], in test [14], in test [15], in test [16] and in test [17] was inactive.
As for `O=C1CCCCCCCCCCCCCC1`, the compound was called inactive in test [1], in test [3], in [18], in [4], in test [5] and in [19]. The result in test [6], in [8], in [9], in [10], in [20] and in test [14] was inactive. Also, the result in test [15] was inactive. The concentration at half-maximal activity (AC50) was 26.5 µM (active) in test [11] and 13 µM (active) in [12].
With `CC(C)CC(=O)CC(C)CC(C)C` (stereo unspecified), the call in [1], in [2], in [3], in test [18], in test [4] and in [5] was inactive. Besides, the compound was called inactive in test [19], in test [6], in [9], in test [10], in test [11] and in test [12]. In addition, the compound was called inactive in test [13], in test [20], in [14], in test [15], in test [16] and in [17].
Take `c1cc(N(CC2CO2)CC2CO2)ccc1Cc1ccc(N(CC2CO2)CC2CO2)cc1` (stereo unspecified): the call in test [1], in [3], in [5], in test [19], in test [7] and in [9] was inactive. Also, the result in test [10], in [11], in test [12], in [13] and in test [16] was inactive. Also, the AC50 in test [4] is 21.3 µM (active); in test [20] it was 26.8 µM (active); in test [14], 81.6 µM (active); in test [15], 55.4 µM (active); in test [17] it was 33.1 µM (active).

For orientation: AC50 means the concentration at which the activity in the assay is half-maximal.
